CYP2C19 activ: cytochrome P450 2C19 (human) activation; P33261; recombinant CYP2C19, luciferin-H EGE luminescence; active compounds read high; 0 = fully inhibited enzyme, 1 = untreated enzyme; activation factor at 5 µM; 96,000 tested, under 10 active; AID 1025;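 active = activation factor of at least 2 at 5 µM in the primary screen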;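 note: 0 = wells with 2.5 mM tranylcypromine and 1 = vehicle-only wells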
CYP2C9 activ: increases human cytochrome P450 2C9 activity. 1.4% of 96,000 active. recombinant CYP2C9, luciferin-H conversion, luminescence; active compounds read high; factor 1 = untreated enzyme, 0 = blocked. activation factor at 5 µM. AID 1024. P11712;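 active = activation factor of 2 or more for CYP2C9 at a 5 µM dose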;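 note: 0 = sulfaphenazole-blocked wells and 1 = vehicle-only wells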
CYP2C9 inhib: inhibitors of human CYP2C9; inhibition, % at 5 µM; AID 777; CYP2C9 Supersomes, luciferin-H conversion, luminescence; 20% of 96,000 active; P11712;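 active = blocking of liver enzyme CYP2C9 beyond about 50% at 5 µM, limit read from the data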
CYP2C19 inhib: inhibitors of human CYP2C19 | 21% of 96,000 active | inhibition, % at 5 µM | CYP2C19 Supersomes, luciferin-H EGE luminescence, 30 min | P33261 | AID 778;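 active = CYP2C19 inhibition above a set limit at 5 µM in the primary screen, cut at about 50% in these data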;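 note: plate controls were negative control wells for no effect and 2.5 mM tranylcypromine positive control for full effect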
Cav32 inh: inhibitors of human Cav3.2 T-type calcium channel; B-score at 10 µM; 4% of 100,000 active; Cav3.2-expressing cells, Fluo-4 calcium fluorescence FDSS; active compounds read low; O95180;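 active = single-dose well whose peak fluorescence ratio is a statistical outlier from its plate by either plate-standardised score or position-corrected B-score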
An asterisk follows results filed as active; x = no result given. Only some compounds are listed: those with a hit (about 27% of all), similar ones and a draw of the others.

SMILES	CYP2C19 activ	CYP2C9 activ	CYP2C9 inhib	CYP2C19 inhib	Cav32 inh
CC(=O)c1ccccc1NC(=O)CSc1nnc2ccccn12	1	1.1	-5.7	2.6	x
O=C1C2C3C=CC(CO)(O3)C2C(=O)N1c1ccccc1-c1ccccc1 (stereo not given)	0.8	0.9	10.9	19.2	0.667
CCN(CC)S(=O)(=O)c1cc(C(=O)n2cccn2)c(Cl)cc1Cl	0.3	2.3*	-133.2	66.1*	1.97
Cc1cccc(C)c1NC(=O)c1sccc1SCc1cccc(C(F)(F)F)c1	0.3	0.3	72.9*	69.0*	-2.96
CN1CCN(C(=O)c2ccc3c(=O)n4c(nc3c2)CCCCC4)CC1	1	1	-3.5	-3.6	-0.0256
c1coc(-c2nn3c(-c4ccco4)nnc3s2)c1	0.6	0.9	14.8	40.8	x
O=C(CCn1c(=O)oc2ccccc21)Nc1nc2ccccc2s1	0.5	0.4	59.2*	52.5*	-4.64
CC(=O)OCC(CCn1cnc2cnc(N)nc21)COC(C)=O	x	x	x	x	1.86
COC(=O)c1sc(N)c(C(=O)OC)c1CSc1nnc(-c2ccccc2Cl)n1C	0	0	97.1*	99.6*	-0.911
Cc1ccc(C2c3sc(=O)[nH]c3SC3C(=O)NC(=O)C32)cc1 (stereo not given)	x	x	x	x	0.566
COc1cccc(NC2c3ccccc3C(=O)N2Cc2ccco2)c1 (stereo not given)	0.6	0.4	57.2*	41.1	-2.37
COc1cc(/C=N/NC(=O)c2cccnc2)ccc1OS(=O)(=O)c1ccc(F)cc1	0.3	0.2	83.4*	66.7*	-0.464
O=C(Cn1c(=O)oc2cc(S(=O)(=O)N3CCc4ccccc43)ccc21)NC1CCCC1	0.8	0.4	64.0*	21.1	-0.683
CCOC(=O)c1c(C)[nH]c(C(=O)OCC(=O)Nc2cc(C)c(Cl)cc2OC)c1C	0.9	0.9	12.1	6.2	0.615
COc1cc2cc(C(=O)O)[nH]c2c(OC)c1OC	1.1	1	-0.9	-11.2	x
COc1ccccc1OCC(=O)N1CCN(c2ccccc2OC)CC1	0.6	0.7	29.5	40.3	-2.11
O=C(Nc1ccccc1C(=O)NCc1ccccc1)c1ccco1	0.5	0.3	73.9*	53.9*	-0.0351
CCn1nccc1C(=O)Nc1cc(Cl)ccc1Cl	1	1.1	-10.4	2.6	-1.86
COc1cc(/C=C2/N=C(c3ccccc3F)OC2=O)cc(Cl)c1OS(C)(=O)=O	0.9	0.7	26.5	14.9	0.387
CC(C)c1ccc2c(c1)C(=O)NC(C)(C)C2	0.8	1.1	-9.3	19.2	0.125
COC(=O)[C@H](C)NC(=O)NC1CCN(Cc2ccccc2)CC1	1	1	4.2	-0.3	0.515
O=C(NCCCN1CCN(c2cccc(Cl)c2)CC1)c1ccc(N2CCCC2=O)cc1	0.5	0.3	66.0*	49.2	0.912
CCN(CC)c1ccc2cc(NC(=O)CCC(=O)O)c(=O)oc2c1	1.2	1.2	-19.3	-23.6	-3.07
COc1cc(OC)cc(C(=O)Nc2cc(NC(=O)c3ccco3)ccc2OC)c1	0.8	0.7	32.9	24.9	-0.092
O=C(COc1ccccc1Cl)NCCCN1CCOCC1	0.4	1	3.2	56.7*	-0.513
SMILES	CYP2C19 activ	CYP2C9 activ	CYP2C9 inhib	CYP2C19 inhib	Cav32 inh
Clc1ccc(SCCn2ccnc2)cc1	0.1	0.4	59.9*	89.7*	-0.903
C=CCn1c(SCC(=O)Nc2ncc(Cc3cc(C(F)(F)F)ccc3Cl)s2)nnc1-c1ccncc1	0.6	0.8	21.3	38.0	-0.274
CCOc1ccc(CC2CC(=O)NC2=O)cc1 (stereo not given)	0.9	1	-3.7	11.2	x
COc1ccccc1NC(=O)N(Cc1ccc2c(c1)OCO2)Cc1nc2ccccc2c(=O)[nH]1	1	1	0.2	2.7	0.593
O=C(Nc1ccc(Br)cn1)C1CCCN1S(=O)(=O)c1ccccc1 (stereo not given)	0.5	0.2	77.1*	52.3*	0.262
O=C(O)COc1ccc(C(=O)Cc2ccc3c(c2)OCCCO3)c(O)c1	0.8	1	1.8	20.0	0.0557
Cc1ccc(NC(=O)CSc2nnc(-c3ccncc3)n2N)cc1C	0.7	0.5	53.3*	28.7	1.01
CCCCOC(=O)CSC1=C(C#N)C(c2ccc3c(c2)OCO3)CC(=O)N1 (stereo not given)	0.5	0.4	57.0*	47.7	-2.28
